# FadD28 binding – M. tuberculosis FadD28 bisubstrate binding inhibition; inhibition, % at 12.5 µM; actives 0.22% (n = 360,000); FadD28 bisubstrate probe binding, fluorescence polarization; in the data active means inhibition above about 8.5%, passing the limit was not always enough
# UGM FP inh – blocks M. tuberculosis UGM enzyme; inhibition, % at 10 µM; actives 0.06% (n = 320,000); purified UGM, fluorescence polarization probe displacement; in the data active means inhibition above about 10%, passing the limit was not always enough
# Rv3671c inh – Rv3671c (M. tuberculosis) protease inhibition | P9WHR9 | inhibition, % at 5.96 µM | actives 0.048% (n = 320,000) | AID 2606; in the data active means inhibition above about 38%;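 further: extracellular domain of Rv3671c used as enzyme; 0% = enzyme with DMSO and 100% = no enzyme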
# Target sequence (P9WHR9 whole entry, looked up, the tested form may be a part): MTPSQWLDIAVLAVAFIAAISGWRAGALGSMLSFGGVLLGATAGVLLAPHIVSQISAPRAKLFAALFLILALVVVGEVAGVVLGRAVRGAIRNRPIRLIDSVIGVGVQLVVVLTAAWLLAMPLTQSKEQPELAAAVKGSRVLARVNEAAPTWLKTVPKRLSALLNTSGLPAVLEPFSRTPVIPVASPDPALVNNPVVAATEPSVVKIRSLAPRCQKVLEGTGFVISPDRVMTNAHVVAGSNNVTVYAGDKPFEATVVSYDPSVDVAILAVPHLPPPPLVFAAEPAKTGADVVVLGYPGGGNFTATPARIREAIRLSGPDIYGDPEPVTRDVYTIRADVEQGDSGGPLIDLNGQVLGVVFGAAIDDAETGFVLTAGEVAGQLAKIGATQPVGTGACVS
# TcdB inh – TcdB glycohydrolase inhibition; inhibition, % at 9.99 µM; actives 0.24% (n = 350,000); TcdB glycohydrolase enzymatic assay, plate reader; in the data active means inhibition above about 10%
# RecA splice inh – blocks M. tuberculosis RecA intein splicing; P9WHJ3; cell-free RecA intein splicing, fluorescence; inhibition, % (test concentration not listed); actives 0.75% (n = 290,000); AID 2221; in the data active means inhibition above about 30%;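 further: 0% = vehicle wells and 100% = reference inhibitor control wells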
# BioA inh – inhibitors of Mycobacterium tuberculosis BioA enzyme | purified M. tuberculosis BioA enzyme, plate reader | inhibition, % at 9.99 µM | actives 0.096% (n = 360,000) | AID 602481; in the data active means inhibition above about 40%
# * marks the source's active call; other numbers are inactive results; · = no result given. This is a sample that favours compounds with a hit; in the whole collection about 0.9% have one here.
SMILES,FadD28 binding,UGM FP inh,Rv3671c inh,TcdB inh,RecA splice inh,BioA inh
O=c1c2ccccc2nc(/C=C/c2cccnc2)n1Cc1ccccc1,-4.5,·,·,-0.8,49.0*,·
O=C(O)CCCCCN1C(=O)/C(=C/c2cn(-c3ccccc3)nc2-c2cccs2)SC1=S,-2.6,·,·,-0.4,·,·
Cc1ccc(-c2nnc(OCCN3CCOCC3)c3ccccc23)cc1,-2.6,-1.7,-3.9,·,-2.3,16.6
C[C@@H]1CN([C@@H](C)CO)C(=O)c2cc(NC(=O)C3CCCCC3)ccc2O[C@@H]1CN(C)C(=O)Nc1ccc(C(F)(F)F)cc1,·,·,·,-0.7,·,-1.0
COc1ccc(N(CC(=O)N/N=C/c2ccc(-c3ccc([N+](=O)[O-])cc3)o2)S(=O)(=O)c2ccc(C)cc2)cc1,-3.1,14.0*,0.8,-0.1,-11.4,-3.9
CC(=O)Nc1ncc2c(n1)CC(c1ccco1)CC2=O (stereo not given),-4.5,-1.5,-6.0,-0.2,4.5,0.0
CCOC(=O)CSc1nnc(C)c(=O)[nH]1,-3.9,1.4,-18.2,·,0.0,-0.7
Cc1noc(NS(=O)(=O)c2ccc(N/C=C\C(=O)c3cccc4ccccc34)cc2)c1C,23.7*,-0.2,-0.9,0.4,2.1,4.3
COc1ccc(NC(=O)Nc2ccc3c(c2)C(=O)N([C@@H](C)CO)C[C@H](C)[C@H](CN(C)S(=O)(=O)c2cn(C)cn2)O3)cc1,·,·,·,0.8,·,11.1
COc1ccc(OC(=O)COc2cccc(C)c2)cc1,-0.3,-1.9,-1.2,0.3,4.6,1.7
O=C(CCN1C(=O)/C(=C\c2ccco2)SC1=S)Nc1ccc(C(=O)O)c(O)c1,15.3*,1.2,-16.8,-1.2,26.2,-0.2
CCCc1nc(SCC(=O)N2CCc3ccccc3C2)c2ccccc2n1,-0.9,-1.1,-15.2,1.5,32.1*,1.5
COc1ccccc1-c1cc(C(F)(F)F)nc(NCc2cccs2)n1,-1.5,-1.3,-10.9,-0.9,6.8,-1.3
CCS(=O)(=O)C1=NN2C(=N)/C(=C\c3ccc(OC(=O)c4ccco4)cc3)C(=O)N=C2S1,-1.5,0.5,0.7,1.8,32.8*,0.7
O=C(CN1C(=O)c2ccccc2C1=O)Nc1cccc2cccnc12,0.6,1.2,0.7,2.8,-0.3,0.1
Nc1ccc2c(c1)Nc1ccccc1CC2,-3.3,-1.6,7.8,14.7*,0.1,·
O=C(CCC(=O)N1CCSc2ccccc21)Nc1cccc(F)c1,0.2,-1.5,-5.9,10.2*,0.3,0.0
Cc1ccc(OCc2nnc(SCC(=O)N3CCc4ccccc43)n2C)cc1,-1.7,0.7,-11.3,·,1.3,-2.5
O=C(Nc1nc2ccc(SC(F)F)cc2s1)c1ccc(NS(=O)(=O)c2ccc(F)c(F)c2)cc1,17.1*,0.0,-212.6,-0.5,0.6,1.4
COc1ccc(-c2ccc(C(c3c(C)[nH][nH]c3=O)c3c(C)[nH][nH]c3=O)o2)c([N+](=O)[O-])c1,0.7,·,·,-4.8,·,·
O=C(COc1ccccc1)Nc1ccc(S(=O)(=O)Nc2ncccn2)cc1,-3.6,1.2,-5.8,16.6*,0.4,·
COc1cc(/C=C2/C(=O)c3cccc([N+](=O)[O-])c3C2=O)c(Br)cc1O,10.1*,1.2,7.1,·,·,·
Fc1cccc(-c2ccc(C3[C@H]4CNC[C@@H]3N4Cc3cncnc3)cc2)c1 (stereo not given in full),·,·,·,0.1,·,·
COc1ccc(C(=O)Nc2ccccc2C(=O)O)cc1NC(=O)C(c1ccccc1)c1ccccc1,-25.2,3.9,-53.5,-0.1,23.9,·
O=S(=O)(c1ccccc1)N1CCN(Cc2nnc(-c3ccccc3)o2)CC1,-3.7,·,·,10.1*,·,-0.8
SMILES,FadD28 binding,UGM FP inh,Rv3671c inh,TcdB inh,RecA splice inh,BioA inh
Cc1noc(C)c1S(=O)(=O)N(C)C[C@@H]1Oc2ccc(NS(=O)(=O)c3ccc(F)cc3)cc2CC(=O)N([C@H](C)CO)C[C@@H]1C,·,·,·,0.5,·,·
COc1cccc(NC(=S)/C(=C(\[O-])c2ccc(C)c([N+](=O)[O-])c2)[n+]2ccccc2)c1,-2.6,0.8,-8.0,·,37.2*,·
[O-]/C(=C(\C(=S)Nc1cccc2ccccc12)[n+]1ccccc1)c1ccc(OC(F)F)cc1,-4.8,·,·,0.0,·,·
CC(C)(C)C1CCc2sc(C(=O)NNC(=O)CCl)cc2C1 (stereo not given),-0.8,·,·,0.3,67.3*,-1.8
COC(=O)c1c(NC(=O)/C=C/C(=O)O)sc(C)c1-c1ccc(C)cc1,-2.5,-1.5,-4.4,0.8,43.4*,29.5
Oc1c(Cl)cc(Cl)cc1Sc1cc(Cl)cc(Cl)c1O,·,0.3,0.8,·,73.1*,·
COc1ccc(N(C(=O)COc2cccc(C)c2)S(=O)(=O)c2ccc(C)cc2)cc1,-4.7,2.4,1.2,·,52.4*,·
C[C@H]1CN([C@@H](C)CO)C(=O)CCCn2cc(nn2)CO[C@H]1CN(C)Cc1ccc2c(c1)OCCO2,·,·,·,0.8,·,-0.7
COc1ccc(-n2c(O)c(/C=C3\C=Nc4ccc(Br)cc43)c(=O)[nH]c2=O)cc1,-1.7,40.6*,-14.2,0.3,4.4,-3.4
O=C(C[C@@H]1CC[C@H]2[C@@H](COC[C@H](O)CN2CC2CCCC2)O1)NCC1CC1,·,·,·,-0.1,·,·
Cc1cc2nc3s/c(=C/c4ccc(-c5ccccc5C(=O)O)o4)c(=O)n3c2cc1C,0.6,0.5,-5.4,-0.1,0.5,2.4
Cc1noc(NS(=O)(=O)c2ccc(NC(=O)/C=C/c3ccc(Br)cc3)cc2)c1C,9.7*,1.6,·,-0.2,0.4,1.4
CCC(=O)Oc1ccc(C(=O)Nc2cccc(C(=O)c3ccccc3)c2)cc1,-2.5,2.4,-26.4,·,35.9*,2.1
CSc1ncc(Cl)c(C(=O)Nc2nnc(SC/C=C/c3ccccc3)s2)n1,15.1*,-0.3,-8.3,0.2,-2.4,1.5
O=C(CC(F)(F)F)N1C[C@H]2[C@@H](c3ccccc31)[C@H](CO)N2C(=O)C1CCCC1,·,·,·,-0.3,·,0.0
CCCOc1cccc(-c2nc3ccccc3c(=O)o2)c1,-4.9,3.6,8.6,·,43.2*,·
COc1ccc(CN(Cc2ccc(C(=O)O)cc2)C(=S)Nc2ccccc2C)cc1OC,-0.9,4.1,-6.2,0.8,1.5,-0.5
Cc1ccc(-n2[nH]c(C)c(/C=N/NC(=O)c3ccc([N+](=O)[O-])cc3)c2=O)c(C)c1,-0.5,1.6,14.9,1.3,32.1*,·
COc1cccc2c1C(=O)c1c(O)c3c(c(O)c1C2=O)C[C@@](O)(C(=O)CO)C[C@@H]3O[C@H]1C[C@H](N)[C@H](O)[C@H](C)O1,63.4*,39.9*,30.3,-13.9,-7.8,-41.7
CCOC(=O)N1CCC2(CC1)C(C#N)=C(N)Oc1c2c(C)nn1-c1cccc(Cl)c1,0.5,1.2,-17.0,-1.8,62.7*,-0.7

# Screening data from PubChem BioAssay.
